Assay results reported in the supplement of paper PMC10849652.
About 8,800 targets were measured; listed, in parts, are those with a hit and a random draw of the rest. About 0.5% of all pairs of compound and target were hits.

How the values were obtained:
Assay in all cases: log2 fold change, soluble protein after heating vs DMSO (PISA); higher = thermal stabilisation; K562 lysate, 10 uM; active = over 0.2 and 3.5 SD of the protein, either way, in both replicates (recomputed)
erlotinib = compound: C#Cc1cccc(Nc2ncnc3cc(OCCOC)c(OCCOC)cc23)c1 [erlotinib]
How it was run: (§1)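 Soluble protein was defined as the supernatant remaining after 21,000xg for 90 min, following pooling of heated aliquots and adjustment to 0.5% NP-40 at 4°C. Before that, crude K562 extract at 1 mg/mL protein in PBS pH 7.4 with 1 mM MgCl2 was treated with 10 μM compound for 30 min and heated for 3 min across 48°C-58°C. Quantification used TMTpro 16plex LC-MS/MS with channel sums equalised, and values are log-two fold changes in thermal stability relative to solvent controls from duplicates.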

[1] = compound: C/C(=N\NC(=O)C1=CC(=CC=C1)S(=O)(=O)N2CCOCC2)/C3=C(C=CC(=C3)Cl)O
How it was run: as §1

[2] = compound: C1=CC(=CC=C1C2=NC3=C(N2)C=C(C=C3)C(=O)N)OC4=CC=C(C=C4)Cl
How it was run: as §1

[3] = compound: C1=CC2=C(C=CC(=C2)/C=C\3/C(=O)NC(=NCC4=CC=CS4)S3)N=C1
How it was run: as §1

[4] = compound: C1=CC2=NC=CN=C2C=C1/C=C/3\C(=O)NC(=O)S3
How it was run: as §1

[5] = compound: C1=CC=C(C=C1)C2=NC(=C(N2)C3=CC=NC=C3)C4=CC(=C(C=C4)Cl)O
How it was run: as §1

[6] = compound: C1=CC=C2C(=C1)C3=NNC4=CC=CC(=C43)C2=O
How it was run: as §1

[7] = compound: C1CCN(C1)C(=O)NC2=CC=CC(=C2)NC3=NC=C(C(=N3)NCCC4=CN=CN4)Br
How it was run: as §1

[8] = compound: C1CN(CCC1(CC2=CC=C(C=C2)Cl)N)C3=NC=NC4=C3C=CN4
How it was run: as §1

IRAK-1-4 Inhibitor I = compound: C1COCCN1CCN2C3=CC=CC=C3N=C2NC(=O)C4=CC(=CC=C4)[N+](=O)[O-] [IRAK-1-4 Inhibitor I]
How it was run: as §1

Measured: log2 fold change

MED10 (UniProt Q9BTT4)
Chain of UniProt Q9BTT4 (Q9BTT4 whole entry, looked up): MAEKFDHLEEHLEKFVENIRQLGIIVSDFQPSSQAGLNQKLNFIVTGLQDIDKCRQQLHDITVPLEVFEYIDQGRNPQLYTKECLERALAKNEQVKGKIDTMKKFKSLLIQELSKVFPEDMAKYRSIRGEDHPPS
inactive: erlotinib 0.049 | [1] -0.077 | [2] 0.044 | [3] 0.028 | [4] -0.149 | [5] -0.015 | [6] 0.029 | [7] 0.102 | [8] 0.101 | IRAK-1-4 Inhibitor I -0.022

MICU2 (UniProt Q8IYU8)
inactive: erlotinib 0.025 | [1] 0.04 | [2] -0.008 | [3] -0.024 | [4] -0.011 | [5] 0.061 | [6] -0.094 | [7] -0.037 | [8] 0.038 | IRAK-1-4 Inhibitor I -0.044

LTN1 isoform 3 (UniProt O94822)
inactive: erlotinib 0.028 | [1] 0.021 | [2] -0.065 | [3] -0.005 | [4] 0.003 | [5] -0.022 | [6] -0.045 | [7] -0.019 | [8] 0.023 | IRAK-1-4 Inhibitor I 0.006

MOCS1 isoform 8 (UniProt Q9NZB8)
inactive: erlotinib -0.055 | [1] -0.002 | [2] 0.074 | [3] 0.058 | [4] -0.008 | [5] 0.026 | [6] 0 | [7] -0.056 | [8] 0.183 | IRAK-1-4 Inhibitor I 0.02

LAMP1 (UniProt P11279)
inactive: erlotinib 0.024 | [1] 0.012 | [2] 0.021 | [3] -0.009 | [4] 0.012 | [5] 0.006 | [6] -0.006 | [7] -0.023 | [8] 0.038 | IRAK-1-4 Inhibitor I 0.091

MBLAC2 (UniProt Q68D91)
inactive: erlotinib -0.052 | [1] -0.042 | [2] 0.01 | [3] -0.055 | [4] 0.012 | [5] 0.018 | [6] 0.065 | [7] 0.026 | [8] -0.007 | IRAK-1-4 Inhibitor I -0.027

LUC7L (UniProt Q9NQ29)
inactive: erlotinib -0.024 | [1] 0.021 | [2] -0.097 | [3] 0.015 | [4] -0.067 | [5] -0.023 | [6] 0.01 | [7] -0.02 | [8] -0.004 | IRAK-1-4 Inhibitor I -0.026

LZTR1 (UniProt Q8N653)
inactive: erlotinib 0.051 | [1] 0.099 | [2] -0.018 | [3] -0.015 | [4] 0.022 | [5] -0.005 | [6] -0.071 | [7] 0.066 | [8] 0.106 | IRAK-1-4 Inhibitor I 0.08

MORF4L1 isoform 2 (UniProt Q9UBU8)
Chain of UniProt Q9UBU8 (Q9UBU8 whole entry, looked up): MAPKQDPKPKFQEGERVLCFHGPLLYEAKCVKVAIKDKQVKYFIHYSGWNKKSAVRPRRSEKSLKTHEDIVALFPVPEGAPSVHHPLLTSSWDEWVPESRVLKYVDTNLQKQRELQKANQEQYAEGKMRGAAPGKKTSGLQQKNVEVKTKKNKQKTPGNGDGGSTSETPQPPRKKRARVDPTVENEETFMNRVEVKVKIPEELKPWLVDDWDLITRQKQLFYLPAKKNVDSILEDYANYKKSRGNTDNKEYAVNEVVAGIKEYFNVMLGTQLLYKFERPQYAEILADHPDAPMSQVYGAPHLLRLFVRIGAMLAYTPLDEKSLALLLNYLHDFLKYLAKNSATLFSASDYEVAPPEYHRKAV
inactive: erlotinib 0.028 | [1] 0.06 | [2] 0.046 | [3] -0.027 | [4] -0.032 | [5] -0.005 | [6] 0.017 | [7] -0.04 | [8] -0.01 | IRAK-1-4 Inhibitor I 0.013

MAST2 (UniProt Q6P0Q8)
active: [4] -0.588
inactive: erlotinib 0.044 | [1] -0.054 | [2] 0.142 | [3] 0.003 | [5] -0.03 | [6] 0.099 | [7] 0.038 | [8] -0.046 | IRAK-1-4 Inhibitor I 0.073

MCMBP (UniProt Q9BTE3)
inactive: erlotinib 0.038 | [1] 0.069 | [2] 0.024 | [3] 0.063 | [4] 0.01 | [5] -0.017 | [6] 0.001 | [7] -0.023 | [8] 0.072 | IRAK-1-4 Inhibitor I 0

MAP4 isoform 5 (UniProt P27816)
inactive: erlotinib -0.086 | [1] 0.041 | [2] -0.251 | [4] -0.035 | [5] -0.019 | [6] 0.121 | [7] -0.05 | [8] 0.026 | IRAK-1-4 Inhibitor I 0.112
active: [3] -0.495

MLXIP (UniProt Q9HAP2)
inactive: erlotinib 0.011 | [1] 0.003 | [2] 0.027 | [3] 0.01 | [4] -0.017 | [5] 0.04 | [6] -0.011 | [7] -0.025 | [8] -0.01 | IRAK-1-4 Inhibitor I 0.003

MAD2L1BP isoform 3 (UniProt Q15013)
Chain of UniProt Q15013 (Q15013 whole entry, looked up): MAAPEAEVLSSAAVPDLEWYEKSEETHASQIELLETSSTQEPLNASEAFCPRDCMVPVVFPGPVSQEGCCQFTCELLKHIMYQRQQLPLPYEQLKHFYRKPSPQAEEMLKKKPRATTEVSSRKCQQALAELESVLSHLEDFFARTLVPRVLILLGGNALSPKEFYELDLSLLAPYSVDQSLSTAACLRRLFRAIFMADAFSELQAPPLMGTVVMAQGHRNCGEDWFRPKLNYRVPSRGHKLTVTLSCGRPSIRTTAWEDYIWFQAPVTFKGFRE
active: [8] 0.263
inactive: erlotinib 0.067 | [1] -0.081 | [2] 0.002 | [3] 0.078 | [4] -0.015 | [5] 0.005 | [6] 0.063 | [7] -0.029 | IRAK-1-4 Inhibitor I -0.002

MOSPD2 (UniProt Q8NHP6)
Chain of UniProt Q8NHP6 (Q8NHP6 whole entry, looked up): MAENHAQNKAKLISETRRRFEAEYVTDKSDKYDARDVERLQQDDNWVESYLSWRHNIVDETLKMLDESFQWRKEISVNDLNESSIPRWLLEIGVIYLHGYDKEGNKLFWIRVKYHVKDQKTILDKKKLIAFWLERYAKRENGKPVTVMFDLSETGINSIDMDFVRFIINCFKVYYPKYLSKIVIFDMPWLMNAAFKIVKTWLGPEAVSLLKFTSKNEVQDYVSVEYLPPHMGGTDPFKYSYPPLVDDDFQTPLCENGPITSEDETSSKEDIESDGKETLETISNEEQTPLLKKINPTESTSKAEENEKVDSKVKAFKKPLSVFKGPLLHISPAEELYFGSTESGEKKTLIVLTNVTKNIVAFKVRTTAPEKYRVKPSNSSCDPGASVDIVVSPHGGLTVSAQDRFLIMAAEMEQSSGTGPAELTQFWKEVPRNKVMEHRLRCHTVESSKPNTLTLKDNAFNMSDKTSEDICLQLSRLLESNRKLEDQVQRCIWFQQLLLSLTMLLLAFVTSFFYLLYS
inactive: erlotinib -0.049 | [1] 0.152 | [2] 0 | [3] 0.072 | [4] 0.027 | [5] -0.015 | [6] 0.157 | [7] -0.062 | [8] -0.023 | IRAK-1-4 Inhibitor I 0.057

MGAT5 (UniProt Q09328)
inactive: erlotinib 0.037 | [1] 0.03 | [2] 0.087 | [3] 0.044 | [4] 0.078 | [5] -0.003 | [6] 0.132 | [7] -0.03 | [8] 0.066 | IRAK-1-4 Inhibitor I -0.05

KIF21A isoform 5 (UniProt Q7Z4S6)
inactive: erlotinib -0.025 | [1] 0.022 | [2] -0.002 | [3] 0.01 | [4] -0.013 | [5] -0.016 | [6] -0.034 | [7] -0.009 | [8] 0.01 | IRAK-1-4 Inhibitor I -0.002

KIF14 (UniProt Q15058)
Chain of UniProt Q15058 (Q15058 whole entry, looked up): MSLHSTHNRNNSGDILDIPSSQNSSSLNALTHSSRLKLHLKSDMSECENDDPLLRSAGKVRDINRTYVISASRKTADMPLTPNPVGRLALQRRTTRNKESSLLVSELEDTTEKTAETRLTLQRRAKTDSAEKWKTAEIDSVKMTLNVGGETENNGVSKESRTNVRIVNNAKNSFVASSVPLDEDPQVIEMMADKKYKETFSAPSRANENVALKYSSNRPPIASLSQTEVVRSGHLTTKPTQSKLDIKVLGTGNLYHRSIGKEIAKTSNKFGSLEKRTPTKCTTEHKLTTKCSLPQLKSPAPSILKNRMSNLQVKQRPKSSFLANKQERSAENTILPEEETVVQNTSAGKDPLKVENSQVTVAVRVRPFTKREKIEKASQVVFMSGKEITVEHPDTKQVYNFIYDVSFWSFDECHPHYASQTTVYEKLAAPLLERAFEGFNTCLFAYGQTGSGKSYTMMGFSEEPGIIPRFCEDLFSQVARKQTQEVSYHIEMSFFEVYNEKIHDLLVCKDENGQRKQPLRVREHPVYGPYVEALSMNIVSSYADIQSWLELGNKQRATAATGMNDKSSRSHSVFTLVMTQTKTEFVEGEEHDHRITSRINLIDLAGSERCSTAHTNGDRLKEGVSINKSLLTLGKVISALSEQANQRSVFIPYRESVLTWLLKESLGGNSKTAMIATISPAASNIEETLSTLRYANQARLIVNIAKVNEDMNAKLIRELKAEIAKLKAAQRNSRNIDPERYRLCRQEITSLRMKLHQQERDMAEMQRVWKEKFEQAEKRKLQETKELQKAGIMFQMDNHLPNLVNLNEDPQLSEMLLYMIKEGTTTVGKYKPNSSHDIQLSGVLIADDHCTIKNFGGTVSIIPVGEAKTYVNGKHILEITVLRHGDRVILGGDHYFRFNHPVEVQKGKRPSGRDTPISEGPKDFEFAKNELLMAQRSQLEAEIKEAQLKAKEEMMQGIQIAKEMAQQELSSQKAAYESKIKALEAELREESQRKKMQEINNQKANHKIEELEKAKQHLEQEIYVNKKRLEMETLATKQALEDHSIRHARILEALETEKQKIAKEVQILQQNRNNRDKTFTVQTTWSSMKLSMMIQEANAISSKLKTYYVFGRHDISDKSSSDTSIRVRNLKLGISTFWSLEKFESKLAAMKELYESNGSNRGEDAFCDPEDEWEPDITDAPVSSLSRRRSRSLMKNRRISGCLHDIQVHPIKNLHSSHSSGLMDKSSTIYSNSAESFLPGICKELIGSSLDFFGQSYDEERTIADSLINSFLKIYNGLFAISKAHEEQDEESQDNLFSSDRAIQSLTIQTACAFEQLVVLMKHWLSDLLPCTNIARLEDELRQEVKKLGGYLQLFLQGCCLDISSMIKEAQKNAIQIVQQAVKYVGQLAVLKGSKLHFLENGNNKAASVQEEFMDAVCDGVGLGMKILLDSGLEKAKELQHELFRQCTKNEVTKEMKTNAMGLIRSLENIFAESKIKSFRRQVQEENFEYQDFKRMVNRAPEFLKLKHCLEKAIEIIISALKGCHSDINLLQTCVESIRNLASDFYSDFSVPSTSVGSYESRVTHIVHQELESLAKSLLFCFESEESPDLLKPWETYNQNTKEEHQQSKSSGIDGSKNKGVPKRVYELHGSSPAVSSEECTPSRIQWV
inactive: erlotinib 0.031 | [1] -0.06 | [2] 0.016 | [3] -0.04 | [4] -0.176 | [5] 0.01 | [6] -0.032 | [7] -0.002 | [8] 0.008 | IRAK-1-4 Inhibitor I -0.014

MRPL19 (UniProt P49406)
inactive: erlotinib 0.02 | [1] 0.079 | [2] -0.041 | [3] -0.003 | [4] -0.007 | [5] -0.032 | [6] -0.019 | [7] -0.014 | [8] 0.005 | IRAK-1-4 Inhibitor I 0

MAPK6 (UniProt Q16659)
inactive: erlotinib -0.004 | [1] 0.036 | [2] 0.019 | [3] 0.006 | [4] 0.015 | [5] 0.001 | [6] 0.069 | [7] 0.068 | [8] 0.015 | IRAK-1-4 Inhibitor I -0.027

MAP2K3 isoform 3 (UniProt P46734)
inactive: erlotinib 0.048 | [1] 0.061 | [2] 0.03 | [3] -0.063 | [4] 0.03 | [5] -0.037 | [6] 0.119 | [7] -0.006 | [8] 0.129 | IRAK-1-4 Inhibitor I 0.03

LARP4B (UniProt Q92615)
inactive: erlotinib -0.019 | [1] 0.013 | [2] -0.027 | [3] -0.005 | [4] 0.009 | [5] -0.021 | [6] 0.033 | [7] 0.012 | [8] -0.033 | IRAK-1-4 Inhibitor I -0.025

MORC3 (UniProt Q14149)
inactive: erlotinib 0.02 | [1] -0.047 | [2] -0.005 | [3] 0.01 | [4] -0.025 | [5] 0.034 | [6] -0.033 | [7] -0.029 | [8] 0.002 | IRAK-1-4 Inhibitor I -0.011

LLGL1 (UniProt Q15334)
inactive: erlotinib 0.036 | [1] -0.06 | [2] 0.021 | [3] 0.02 | [4] 0.007 | [5] 0.001 | [6] -0.112 | [7] -0.08 | [8] 0.018 | IRAK-1-4 Inhibitor I -0.136

KLC2 (UniProt Q9H0B6)
inactive: erlotinib -0.008 | [1] 0.065 | [2] 0.07 | [3] 0.008 | [4] -0.056 | [5] 0.004 | [6] -0.061 | [7] -0.048 | [8] -0.056 | IRAK-1-4 Inhibitor I -0.009

MAP3K4 (UniProt Q9Y6R4)
Chain of UniProt Q9Y6R4 (Q9Y6R4 whole entry, looked up): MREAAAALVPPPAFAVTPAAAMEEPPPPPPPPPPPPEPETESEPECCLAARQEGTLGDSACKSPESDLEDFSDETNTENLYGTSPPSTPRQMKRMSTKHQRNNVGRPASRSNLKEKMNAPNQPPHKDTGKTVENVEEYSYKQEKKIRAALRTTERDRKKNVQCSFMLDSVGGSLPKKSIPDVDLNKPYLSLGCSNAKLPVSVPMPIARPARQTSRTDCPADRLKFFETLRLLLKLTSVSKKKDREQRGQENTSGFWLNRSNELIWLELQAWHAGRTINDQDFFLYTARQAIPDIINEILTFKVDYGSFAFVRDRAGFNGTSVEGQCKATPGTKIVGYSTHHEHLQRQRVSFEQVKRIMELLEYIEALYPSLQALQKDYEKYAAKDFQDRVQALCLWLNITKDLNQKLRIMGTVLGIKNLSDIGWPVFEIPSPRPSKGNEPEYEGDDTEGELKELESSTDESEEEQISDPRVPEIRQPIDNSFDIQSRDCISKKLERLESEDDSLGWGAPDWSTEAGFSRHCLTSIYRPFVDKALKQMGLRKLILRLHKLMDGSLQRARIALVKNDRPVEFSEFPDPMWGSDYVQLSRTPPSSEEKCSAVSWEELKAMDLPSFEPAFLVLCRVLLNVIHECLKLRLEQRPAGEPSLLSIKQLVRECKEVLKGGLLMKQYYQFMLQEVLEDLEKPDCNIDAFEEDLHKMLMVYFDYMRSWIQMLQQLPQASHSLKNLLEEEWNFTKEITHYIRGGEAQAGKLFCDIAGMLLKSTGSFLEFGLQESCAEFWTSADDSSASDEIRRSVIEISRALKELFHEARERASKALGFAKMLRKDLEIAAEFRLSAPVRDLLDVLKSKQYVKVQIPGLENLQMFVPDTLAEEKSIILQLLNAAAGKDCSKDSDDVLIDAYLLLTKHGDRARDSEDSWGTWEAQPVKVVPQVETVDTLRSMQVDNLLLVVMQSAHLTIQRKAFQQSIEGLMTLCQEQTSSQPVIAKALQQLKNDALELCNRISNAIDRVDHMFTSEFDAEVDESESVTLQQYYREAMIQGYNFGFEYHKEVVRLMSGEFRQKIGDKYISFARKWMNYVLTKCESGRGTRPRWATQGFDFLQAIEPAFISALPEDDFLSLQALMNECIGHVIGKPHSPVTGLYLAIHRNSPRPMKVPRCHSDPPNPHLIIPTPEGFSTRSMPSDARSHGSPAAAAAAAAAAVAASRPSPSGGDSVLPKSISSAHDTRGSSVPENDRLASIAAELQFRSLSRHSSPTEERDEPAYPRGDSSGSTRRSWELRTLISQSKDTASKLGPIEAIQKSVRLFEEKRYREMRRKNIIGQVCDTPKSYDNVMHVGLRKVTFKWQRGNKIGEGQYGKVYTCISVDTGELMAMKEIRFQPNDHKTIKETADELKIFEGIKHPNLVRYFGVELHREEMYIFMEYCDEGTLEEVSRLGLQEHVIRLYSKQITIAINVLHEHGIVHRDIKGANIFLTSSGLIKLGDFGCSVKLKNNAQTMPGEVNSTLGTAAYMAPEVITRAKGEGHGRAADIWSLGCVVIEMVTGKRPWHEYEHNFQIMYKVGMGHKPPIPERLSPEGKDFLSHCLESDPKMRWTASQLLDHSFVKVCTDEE
inactive: erlotinib 0.051 | [1] -0.027 | [2] -0.026 | [3] 0.011 | [4] -0.014 | [5] 0.018 | [6] 0.105 | [7] 0.051 | [8] -0.101 | IRAK-1-4 Inhibitor I -0.013

MAP2K1 (UniProt Q02750)
Chain of UniProt Q02750 (Q02750 whole entry, looked up): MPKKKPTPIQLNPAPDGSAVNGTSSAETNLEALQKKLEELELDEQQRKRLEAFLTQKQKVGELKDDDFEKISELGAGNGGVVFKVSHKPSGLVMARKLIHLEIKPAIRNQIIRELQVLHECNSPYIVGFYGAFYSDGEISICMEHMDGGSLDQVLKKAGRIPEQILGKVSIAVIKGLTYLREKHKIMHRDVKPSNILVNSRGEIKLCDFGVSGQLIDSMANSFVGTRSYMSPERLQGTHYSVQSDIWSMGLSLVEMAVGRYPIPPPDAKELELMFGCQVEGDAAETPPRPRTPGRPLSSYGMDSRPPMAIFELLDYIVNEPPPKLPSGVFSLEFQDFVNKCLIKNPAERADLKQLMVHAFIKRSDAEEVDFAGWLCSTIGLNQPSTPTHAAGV
inactive: erlotinib 0.016 | [1] 0.04 | [2] -0.026 | [3] -0.02 | [4] -0.012 | [5] -0.006 | [6] 0.188 | [7] 0.105 | [8] 0.077 | IRAK-1-4 Inhibitor I 0.011

KRR1 (UniProt Q13601)
inactive: erlotinib 0.016 | [1] -0.232 | [2] -0.007 | [3] -0.019 | [4] 0.009 | [5] -0.01 | [6] 0.045 | [7] -0.032 | [8] 0.06 | IRAK-1-4 Inhibitor I -0.069

MIF (UniProt P14174)
inactive: erlotinib 0.006 | [1] 0.003 | [2] -0.021 | [3] -0.045 | [4] -0.007 | [5] -0.009 | [6] 0.047 | [7] -0.023 | [8] 0.032 | IRAK-1-4 Inhibitor I 0.058
